The entries come from a sample that favours hits as a whole.
NPSR antag = antagonists of human neuropeptide S receptor cAMP signaling | AID 1461 | Potency, µM (titrated, usually from 38.3 µM), hits mostly inhibitors | actives 1% (n = 220,000) | Q6W5P4 | CHO-NPSR cells, cAMP TR-FRET, antagonist mode; further: nearly all actives have a fitted effect of over 50% in size
Target sequence (Q6W5P4 whole entry, looked up): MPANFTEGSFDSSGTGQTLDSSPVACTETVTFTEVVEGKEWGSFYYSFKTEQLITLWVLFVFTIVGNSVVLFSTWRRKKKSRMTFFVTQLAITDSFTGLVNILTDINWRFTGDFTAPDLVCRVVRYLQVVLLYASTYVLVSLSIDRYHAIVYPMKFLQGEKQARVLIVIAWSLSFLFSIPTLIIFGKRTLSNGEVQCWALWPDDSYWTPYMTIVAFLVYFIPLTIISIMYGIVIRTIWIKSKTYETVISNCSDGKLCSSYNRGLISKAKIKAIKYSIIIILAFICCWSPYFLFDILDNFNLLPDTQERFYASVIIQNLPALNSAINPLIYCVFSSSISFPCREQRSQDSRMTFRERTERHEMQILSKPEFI
ERK EGF inh = blocks ERK signaling stimulated by EGF; HEK293-V1b, EGF-stimulated phospho-ERK AlphaScreen; actives 0.41% (n = 130,000); Potency, µM (top dose mostly 11.5 µM), actives largely listed as inhibitors; further: nearly all actives have a fitted effect of over 55% in size
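Homogeneous cell-based phospho-ERK assay: HEK293/V1b cells in 1% FBS, compound 30 min then EGF 5 min, AlphaScreen luminescence. Activity normalized between DMSO and 25 nM EGF controls; AC50 from Hill modelling.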
pERK EGF inh = reduces EGF-stimulated ERK phosphorylation in HEK293 cells; shares compounds with ERK EGF inh; HEK293 EGF-stimulated ERK phosphorylation, AlphaScreen; Potency, µM (titrated, usually from 57.5 µM), hits mostly inhibitors; actives 60% (n = 60); AID 1725
c-Raf inh = blocks human c-Raf kinase activity | shares compounds with ERK EGF inh | activity change, negative = inhibition, % at 76.9 µM | c-Raf kinase inhibition, homogeneous biochemical assay | AID 1728 | 70 tested, under 10 active
MEK inh = MEK1 (human) kinase inhibition. shares compounds with ERK EGF inh. homogeneous MEK kinase activity assay, ERK pathway. Potency, µM (top dose mostly 76.9 µM), usual class: inhibitors. 70 tested, under 10 active. AID 1732
A number is an active result; i = inactive; ? = inconclusive; nt = no result given. The call rests on the fitted dose curve; in most records, active means well fitted curve in the direction sought with a large enough effect; inconclusive means small, poorly fitted or top-dose-only effect, or another doubt; inactive means no such curve, though single readings can be large; an effect the other way counts as inactive or inconclusive.

SMILES | NPSR antag | ERK EGF inh | pERK EGF inh | c-Raf inh | MEK inh
C/C(CCC(C)C)=N\Nc1cc(C)c2ccccc2n1 | i | i | nt | nt | nt
C=CCNC(=S)/N=c1/ccccn1CC | i | i | nt | nt | nt
COc1cccc(/C=N/Nc2cc(-n3nc(C)cc3-c3ccccc3)ncn2)c1O | i | 8.91µM | 11.2µM | ? | i
Cc1cc2nc3ccc(=[N+](C)C)cc-3sc2cc1N | ? | ? | i | ? | ?
CCCN1C(=O)/C(=C2/C=Cc3ccccc3N2CC)SC1=S | i | 5.62µM | 10µM | i | i
N#CC(C#N)=C1C=CC=CN1/C(=C\c1ccco1)C(=O)c1ccc(Br)cc1 | ? | 7.94µM | 15.8µM | ? | i
COc1ccc(N=C2C(=Nc3ccc(OC)cc3)N(c3ccc(N(C)C)cc3)C(=S)N2c2ccc(OC)cc2)cc1 | i | nt | i | i | i
N=C1S/C(=C\c2ccco2)C(=O)N1c1ccc2c(c1)OCO2 | i | i | nt | nt | nt
CCC(=O)N[C@@H]1CCc2cccc(OC)c2C1 | nt | i | nt | nt | nt
COc1ccc(C2N(Cc3ccccc3)CC(=O)N2/N=C(\C)c2ccccc2)cc1 (stereo not drawn) | i | i | nt | nt | nt
O=C(OCC(=O)N1CCN(C(=O)c2ccco2)CC1)c1cc(-c2ccco2)nc2ccccc12 | i | nt | nt | nt | nt
CN1CC(c2ccccn2)C2(SC(=S)N(Cc3ccccc3)C2=O)C12C(=O)Nc1ccccc12 (stereo not drawn) | i | nt | nt | nt | nt
Cc1cc(C)c(NC(=O)COC(=O)c2cccc3c2C(=O)c2ccccc2C3=O)c(C)c1 | i | i | nt | nt | nt
CC1O[C@@H](O[C@H]2C(Oc3cc(O)c4c(c3)OC(c3ccc(O)cc3)CC4=O)OC(CO)C(O)C2O)C(O)C(O)C1O (stereo partly drawn) | nt | i | nt | nt | nt
Cc1cccc(Nc2ncnc3ccccc23)c1 | i | nt | nt | nt | nt
COc1ccc(N=C2C(=Nc3ccc(OC)cc3)N(c3ccc(OC)cc3)C(=S)N2C(=O)c2ccc(OC)cc2)cc1 | i | ? | 5.62µM | i | i
CCc1ccc2nc3c(c(C(=O)O)c2c1)CCC3 | i | nt | nt | nt | nt
O=C(Nc1cccnc1)c1cccc(S(=O)(=O)N2CCc3ccccc32)c1 | i | i | nt | nt | nt
COc1cccc(/C=N/Nc2ncnc3scc(-c4ccccc4)c23)c1O | i | i | nt | nt | nt
CC(C)OCCCn1c(-c2ccc(Br)cc2)c[nH]c1=S | i | i | nt | nt | nt
Cc1ccc(C(C)C)c(OCc2ccc(C(=O)N/N=C/c3ccc(O)c(O)c3)cc2)c1 | i | i | nt | nt | nt
COC(=O)N1CCC2(CC1)CN(c1ccc(-c3ccccc3)cc1)C2 | nt | i | nt | nt | nt
COc1ccc(N=C2NC(=O)S/C2=C\c2ccc(N(C)C)cc2)cc1 | i | nt | nt | nt | nt
C[C@]12O[C@H]1[C@@H](O)C(Br)=C(CO)[C@H]2O | nt | i | nt | nt | nt
O=C(Nc1nc(-c2ccccc2)cs1)c1ccc(N2CCOCC2)c([N+](=O)[O-])c1 | i | 3.98µM | 10µM | ? | i
SMILES | NPSR antag | ERK EGF inh | pERK EGF inh | c-Raf inh | MEK inh
CCC(=O)N(CCC1(c2ccccc2OC)CCOC(C(C)C)C1)Cc1ccco1 (stereo not drawn) | ? | i | nt | nt | nt
CC(=O)OC1CCC2(C)C(CCC3(C)C2C(=O)C=C2C4CC(C)(C(=O)OCCN5CCCCC5)CCC4(C)CCC23C)C1(C)C (stereo not drawn) | nt | i | nt | nt | nt
COCCn1c(=O)c(-c2ccc(F)cc2)nc2cnc(OCc3ccccc3)nc21 | nt | i | nt | nt | nt
COc1ccc(C(=O)c2ccc(Cl)c([N+](=O)[O-])c2)cc1 | i | 8.91µM | 15.8µM | ? | i
C=CCN1C(=O)/C(=C/C=C2/N(CC)c3ccc(S(=O)(=O)N(C)C)cc3N2CC)SC1=S | i | ? | ? | i | i
COc1ccc(C(=O)Oc2c(CN3CCOCC3)cc(Cl)c3cccnc23)cc1 | i | nt | nt | nt | nt
CCNC(=O)CSc1nnc(-c2ccccc2Br)n1-c1cccc(C(F)(F)F)c1 | i | i | nt | nt | nt
COc1ccc(N=C2C(=Nc3ccc(OC)cc3)N(c3ccccc3)C(=S)N2C(=O)c2ccc(Cl)cc2)cc1 | i | 2.24µM | i | i | i

Screens from PubChem.
